Data on 25 compounds can be found in PubChem BioAssay.

The experiment is described as follows: probe aLAP1 signal on lysate-treated microarray – cell lysate, small-molecule microarray, COS7 lysate, primary screen (AID 1124).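 Also: lysate comes from COS7 cells expressing LAP1 and is applied at 0.3 µg/mL; score merges spot fluorescence near 667 nm with signal-to-noise over triplicate slides.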 Conditions: probe aLAP1, fluorescence, higher = more signal.
Compound `COC(=O)[C@@]1(Cc2ccc(OC)cc2)[C@H]2c3cc(C(=O)N4CCCC4)n(Cc4ccc(C)c(F)c4F)c3C[C@H]2CN1C(=O)c1ccccc1` yielded a composite z-score of 0.345. To `C=CCOC(=O)[C@H]1[C@@H]2C(=O)O[C@@H](c3ccccc3)[C@@H](c3ccccc3)N2[C@@H](c2ccc(OCCOC(=O)[C@H]3C[C@H]4C(=O)N[C@@H](CCCCNC(C)=O)C(=O)N4[C@H]3c3cccc(OCCO)c3)cc2)[C@]12C(=O)Nc1ccccc12` belongs 0.168; to `CC(C)c1ccc(NN2C(C(O)c3ccc(B(O)O)cc3)C=CC3C(=O)N(c4ccccc4)C(=O)C32)cc1` (stereo not given), 0.681; to `CCCC=C(CCC)[C@@H](NC(=O)c1cccs1)c1ccc(C(F)(F)F)cc1`, 0.156. To `COc1ccc(C#Cc2ccc3c(c2)[C@]2(C(=O)N3)[C@H](C(=O)Nc3nc4ccccc4s3)[C@H]3C(=O)O[C@H](c4ccccc4)[C@H](c4ccccc4)N3[C@@H]2c2ccc(O)cc2)cc1` belongs 0.641; to `CCCCCCc1nc(-c2cc(C)c(OC)c(C)c2)cc2c1[Si](C(C)C)(C(C)C)OC2`, -0.0553; to `COCCOC(=O)N1C(=O)[C@@]2(c3cc(C#Cc4ccc(OC)cc4)ccc31)[C@H](c1ccccc1OCCO)N1[C@H](c3ccccc3)[C@H](c3ccccc3)OC(=O)[C@H]1[C@@H]2C(=O)NC[C@H](O)c1ccccc1`, 0.618. Under `COC(=O)C(CC#Cc1ccc2c(c1)[C@]1(C(=O)N2)[C@H](c2ccc(OCCO)cc2)N2[C@H](c3ccccc3)[C@H](c3ccccc3)OC(=O)[C@H]2[C@@H]1C(=O)N1CCc2cc(OC)c(OC)cc2C1)C(=O)OC` stands 0.397; under `COCCOC(=O)N1C(=O)[C@@]2(c3cc(C#CCC(C(=O)OC)C(=O)OC)ccc31)[C@H](c1ccccc1OCCO)N1[C@H](c3ccccc3)[C@H](c3ccccc3)OC(=O)[C@H]1[C@@H]2C(=O)N1CCN(c2ncccn2)CC1`, 0.596; under `O=C(c1ccccc1)N1C(=O)[C@]2(COC(c3ccc(OCCCO)cc3)=N2)Cc2ccccc21`, 0.771. As for `COc1ccc([Si](C)(C)[C@@H]2[C@@H](CCO)O[C@]3(C(=O)N(Cc4ccc(N(C=O)c5ccccc5)cc4)c4ccccc43)[C@H]2C)cc1`, the composite z-score was -0.456.

Turning to `O=C1c2ccccc2[C@](Cc2ccccc2I)(C(=O)NCC(F)(F)F)[C@H](c2ccc(CO)cc2)N1Cc1ccccc1Cl`, the composite z-score is 1.42.

`COCCOC(=O)N1C(=O)[C@@]2(c3cc(C#CCCO)ccc31)[C@H](C(N)=O)[C@H]1C(=O)O[C@H](c3ccccc3)[C@H](c3ccccc3)N1[C@@H]2c1ccc(O)cc1`: the composite z-score was 0.505. Under `C=C(CCCC)/C(=C/C[C@@H](OC(=O)c1ccncc1)c1ccc(OCCO)cc1)c1cc(C(=O)OC)ccc1OC` stands 0.546. Under `C=CCN1C(=O)[C@]2(O[C@H](CCn3cc([C@H](O)c4ccccc4)nn3)[C@@H]([Si](C)(C)c3ccc(OC)cc3)[C@@H]2C)c2ccccc21` stands 0.0809. Consider `[N-]=[N+]=NCc1ccccc1[C@@H]1OC(c2ccc(OCCCO)cc2)=N[C@]1(Cc1ccccc1)C(=O)NCC(O)CO` (stereo not given in full), for which the composite z-score amounted to 1.18. Under `COc1cc2c(cc1OC)CN(C(=O)[C@H]1[C@@H]3C(=O)O[C@@H](c4ccccc4)[C@@H](c4ccccc4)N3[C@@H](c3ccc(O)cc3)[C@]13C(=O)Nc1ccc(C#CCCO)cc13)CC2` stands 0.127; under `C=CCNC(=O)[C@@H]1[C@H]2C(=O)O[C@H](c3ccccc3)[C@H](c3ccccc3)N2[C@H](c2ccccc2OCCO)[C@@]12C(=O)N(C(=O)OCCOC)c1ccccc12`, 0.594.

Compound `CC1(C)[C@@H]2CC(C(O)C3C=CC4C(=O)N(c5ccccc5)C(=O)C4N3Nc3ccc([N+](=O)[O-])cc3)=C[C@H]1C2` (stereo not given in full) showed a composite z-score of 0.0175. To `C=CCNC(=O)[C@H]1[C@@H]2C(=O)O[C@@H](c3ccccc3)[C@@H](c3ccccc3)N2[C@@H](c2ccccc2OCCO)[C@]12C(=O)Nc1ccc(C#CCC(C(=O)OC)C(=O)OC)cc12` belongs 0.634; to `O=C1C2C=CC(C(O)c3cc(C(F)(F)F)cc(C(F)(F)F)c3)N(n3cnnc3)C2C(=O)N1Cc1ccccc1` (stereo not given), -0.0088; to `COc1cc(NN2C(C(O)c3ccco3)C=CC3C(=O)N(c4ccccc4)C(=O)C32)cc(OC)c1OC` (stereo not given), 0.166. Under `CN(C)CCCCCCNC(=O)[C@@H]1C[C@@H]2C(=O)N[C@@H](Cc3ccccc3)C(=O)N2[C@@H]1c1ccc(O)cc1` stands -0.453; under `CC(C)NC(=O)[C@@]1(c2ccc([N+](=O)[O-])cc2)CC(=O)N(C2CCCCC2)[C@@H]1c1ccc(CO)cc1I`, 0.321. With `C=CC[C@]1(C(=O)NCc2ccccc2)N=C(c2ccc(OCCCO)cc2)O[C@H]1c1ccccc1N=[N+]=[N-]`, the composite z-score was found to be 0.727.
